These results are taken from PubChem BioAssay AID2551 (National Center for Advancing Translational Sciences (NCATS), 2010).

Screen size: about 310,000 compounds; about 17,000 (5.5%) were called active. Where a call stands in place of a potency, no number is given. Not shown: some 11% with an inconclusive outcome. Calls come from the whole dose curve; as a rule, active = well fitted inhibition curve with a large enough effect; inconclusive = small, poorly fitted or top-dose-only effect, or effect the other way; inactive = no such curve, though single readings can be large or run the other way. The full list was thinned out, with actives kept by preference.
Potency is the fitted concentration of half-maximal effect.

In this assay the target is Nuclear receptor ROR-gamma (Mus musculus) (UniProt P51450). Put plainly: qHTS for inhibitors of ROR gamma transcriptional activity. Note: nearly all actives have a fitted effect of over 60% in size. To be noted: Drosophila S2 Gal4-RORgamma UAS-luciferase reporter, 20 h; series mostly up to 53.6 µM. From the text: NIH Molecular Libraries Probe Production Network [MLPCN] NIH Chemical Genomics Center [NCGC] MLPCN Grant: R03 DA026211-01 Assay Provider: Dan Littman, New York University Assay Overview: The retinoic acid-related orphan receptor (ROR) gamma is a transcription factor that has a central role in the differentiation of Th17 cells, a subset of T helper cells that secrete the inflammatory cytokines IL-17, IL-17F, and IL-22. Th17 cells have been implicated in graft versus host disease, autoimmune disease and asthma. ROR gamma is induced in naive T helper cells in the presence of TGF-beta combined with IL-6, IL-21, or IL-23, and thereafter directs the expression of the Th17 lineage cytokines. To study the mechanism of action of ROR gamma, an insect cell-based assay was screened. This Drosophila Schneider cell line was stably transfected with two vectors: a gene expressing a fusion of the Gal4 DNA binding domain and ROR gamma transactivation domain under the control of the metallothionine promoter and a Photinus luciferase reporter regulated by the Gal4 binding site enhancer, UAS. […] Small molecule inhibitors of ROR gamma activity are detected by a decrease in luciferase reporter activity.
Nuclear receptor ROR-gamma (Mus musculus), sequence (P51450 whole entry, looked up, the tested form may be a part): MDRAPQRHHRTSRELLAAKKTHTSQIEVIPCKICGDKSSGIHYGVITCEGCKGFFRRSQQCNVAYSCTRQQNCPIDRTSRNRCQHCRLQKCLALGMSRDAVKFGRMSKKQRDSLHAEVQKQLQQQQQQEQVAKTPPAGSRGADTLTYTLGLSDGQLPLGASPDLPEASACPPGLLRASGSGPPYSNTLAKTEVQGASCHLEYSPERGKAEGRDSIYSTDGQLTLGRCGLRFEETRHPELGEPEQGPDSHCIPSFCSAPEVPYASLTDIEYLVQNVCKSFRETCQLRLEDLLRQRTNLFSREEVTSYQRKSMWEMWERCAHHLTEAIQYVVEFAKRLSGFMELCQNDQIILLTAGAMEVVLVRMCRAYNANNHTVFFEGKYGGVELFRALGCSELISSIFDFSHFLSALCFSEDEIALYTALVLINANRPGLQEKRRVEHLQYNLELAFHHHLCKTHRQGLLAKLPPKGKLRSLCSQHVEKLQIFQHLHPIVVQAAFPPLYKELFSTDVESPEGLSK
Assay Protocol Summary: For screening, 600 cells in 4 uL/well were dispensed into white solid 1536-well plates (Grenier) using a solenoid-based dispenser. Following transfer of 23 nL compound or DMSO vehicle by a pin tool, the plates were incubated 1 hr at ambient temperature, and 1 uL/well copper sulfate (700 uM final concentration) was added. The plates were centrifuged 15 s at 1000 RPM and incubated 20 hr at ambient temperature. After addition of 1.5 uL Photinus luciferase detection reagent, the plates were incubated 10 min at ambient temperature and then read by an ViewLux (Perkin Elmer) to detect luminescence. Keywords: NIH Roadmap, MLPCN, MLI, MLSMR, qHTS, NCGC, qHTS, nuclear hormone receptor, retinoic acid-related orphan receptor, ROR gamma
As to `Cc1cc(=O)oc2c3c(cc(OCC(=O)NCCC(=O)N[C@@H](C)C(=O)O)c12)OC(C)(C)CC3`, the Potency result is “inactive”.
The same measure for `COc1ccc(-c2csc(NC(=O)CCCc3cccs3)n2)cc1`: “inactive”; for `c1ccc2cc3c(NCCN4CCOCC4)ccnc3cc2c1`: 11.2 µM (active).
The same measure for `CC(C)c1ccc(NC(=S)NC2CC3C=CC2C3)cc1` (stereo not given): 3.55 µM (active).
The value for `O=C(O)C1CCCN1C1=NS(=O)(=O)c2ccccc21` (stereo not given) was “inactive”.
In the case of `O=C(N/N=C/c1cccc(Br)c1)c1ccc(N2CCCC2=O)cc1`, the Potency result was “inactive”.
The same measure for `COc1cccc(C(=O)OCc2cc(=O)oc3c(C)c(C)ccc23)c1OC`: “inactive”; for `CC1CCN(C(=O)c2ccccc2NC(=O)Cc2ccccc2)CC1`: “inactive”.
The same measure for `Cc1cc(C)nc(NNC2=CC(=O)CC(C)(C)C2)n1`: 17.8 µM (active).
Regarding `CCOc1ccccc1NC(=O)NC1CCCCCCC1`, the Potency result is “inactive”.
The same measure for `O=C1CSC(=S)N1c1ccc(Cl)c(Cl)c1`: “inactive”.
Consider `CCOc1ccc(NC(=S)N2CCCCCC2)cc1`, for which the Potency was 7.08 µM (active).
Regarding `Cc1cc(C)cc(N(CCC#N)C(=O)CN2C(=O)NC3(CCCC3)C2=O)c1`, the Potency entry was “inactive”.
The value for `Oc1c(Br)cccc1/C=N/Nc1c(F)c(F)c(F)c(F)c1F` was “inactive”.
`COc1cccc(NC(=O)CN(C)C(=O)c2ccccc2CCc2ccccc2)c1`: the Potency entry is “inactive”.
Take `C/C(=N\NC(=O)c1ccc(C)cc1)C1C(=O)c2ccccc2C1=O`: the Potency is 0.891 µM (active).
`Cc1cccc(NC(=S)NC23CN4CN(CN(C4)C2)C3)c1`: the Potency entry was “inactive”.
As for `CSCCC(Nc1nc2ccccc2s1)C(=O)O` (stereo not given), the Potency entry was “inactive”.
For `O=C(O)c1ccc(Cn2c(=S)[nH]c3cc(Cl)ccc3c2=O)cc1`, the Potency result was “inactive”.
The value for `COc1ccc(NC(=O)CN2C(=O)COc3ccc(S(=O)(=O)N4CCOCC4)cc32)c(OC)c1` was “inactive”; that for `Cc1cccc(C(=O)Nc2ccc(CC(=O)O)cc2)c1` was 7.94 µM (active).
The value for `COc1ccc(C(=O)Nc2c(Cl)cc(Cl)cc2C(=O)N2CCC(C)CC2)cc1` was “inactive”.
On to `O=C(NCCN1CCOCC1)c1ccc2c(c1)ncn2C1CCCC1`, for which the Potency result was “inactive”.
As for `CCC(C)N1C(=S)SC(C)(C)C1N(O)C(=O)NC1CCCCC1` (stereo not given), the Potency entry was “inactive”.
The value for `COC(=O)C1CCCCN1C(=O)c1ccc(OC2CCN(C(C)=O)CC2)c(OC)c1` (stereo not given) was “inactive”; that for `COc1ccccc1NC(=O)/C=C/C(N)=O` was 4.47 µM (active).
Consider `CCOc1ccc(OCc2ccc(C(=O)N(C)c3ccccc3)o2)cc1`, for which the Potency result was “inactive”.
For the molecule `O=C(c1c(F)cccc1Cl)N1CCN(S(=O)(=O)c2ccc3c(c2)OCCCO3)CC1`, the Potency result was “inactive”.
The same measure for `O=C(CCCN1CCc2[nH]c3ccc(F)cc3c2C1)c1ccc(F)cc1`: “inactive”.
In the case of `Oc1ccc(CN2CCN(c3ncccn3)CC2)cc1`, the Potency result was “inactive”.
